Laboratory results reported in PubChem BioAssay (NCATS).
Results filed as inconclusive are left out. Where a call stands in place of a potency, no number is given. Activity calls are given as the source filed them. The call rests on the fitted dose curve; in most records, active means well fitted curve in the direction sought with a large enough effect; inconclusive means small, poorly fitted or top-dose-only effect, or another doubt; inactive means no such curve, though single readings can be large; an effect the other way counts as inactive or inconclusive.

Molecular target: Glucagon-like peptide 1 receptor (Homo sapiens) (UniProt P43220)
Sequence (P43220 whole entry, looked up): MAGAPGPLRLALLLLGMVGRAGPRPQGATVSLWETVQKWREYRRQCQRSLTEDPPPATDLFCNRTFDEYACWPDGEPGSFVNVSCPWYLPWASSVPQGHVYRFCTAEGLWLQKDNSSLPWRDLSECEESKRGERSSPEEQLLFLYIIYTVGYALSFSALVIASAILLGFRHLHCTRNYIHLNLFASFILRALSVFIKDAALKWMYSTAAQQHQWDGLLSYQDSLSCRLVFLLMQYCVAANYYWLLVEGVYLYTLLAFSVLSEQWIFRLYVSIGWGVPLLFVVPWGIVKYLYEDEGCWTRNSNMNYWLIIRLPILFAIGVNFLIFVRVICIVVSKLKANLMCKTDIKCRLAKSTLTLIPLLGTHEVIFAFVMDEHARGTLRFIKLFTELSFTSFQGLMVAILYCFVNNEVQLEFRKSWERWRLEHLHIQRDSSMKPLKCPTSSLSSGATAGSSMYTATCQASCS
Test: qHTS of GLP-1 Receptor Agonists: LOPAC Validation (AID 624148);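 further: higher luminescence signal means agonism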
Settings: GLP-1R agonist cell assay; series mostly up to 46.1 µM
Method in brief: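 HEK293 cells stably co-expressing a cAMP-responsive luciferase reporter and a hypersensitive GLP-1R were plated 12 h at 37 °C and exposed to compounds for 4-6 hr at 37 °C, 5% CO2. Luminescence was read 12 min after adding detection reagent.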

Row | SMILES | outcome
1 | O=C(CCCN1CCC2(CC1)C(=O)NCN2c1ccccc1)c1ccc(F)cc1 | inactive
2 | COc1ccc2c(c1OC)C(=O)O[C@H]2[C@@H]1c2cc3c(cc2CCN1C)OCO3 | inactive
3 | Cc1ncsc1CCCl | inactive
4 | O=c1[nH]oc2c1CCNC2 | inactive
5 | NCCc1ccc(O)cc1 | inactive
6 | C=C(C)[C@H]1CN[C@H](C(=O)O)[C@H]1CC(=O)O | inactive
7 | CC(NC(C)(C)C)C(=O)c1cccc(Cl)c1 (centres undefined) | inactive
8 | O=C(O)CCCc1ccc(N(CCCl)CCCl)cc1 | inactive
9 | CCC1(c2ccc(N)cc2)CCC(=O)NC1=O (centres undefined) | inactive
10 | CC(C)N(CCC(C(N)=O)(c1ccccc1)c1ccccn1)C(C)C (centres undefined) | inactive
11 | O=P1(N(CCCl)CCCl)NCCCO1 (centres undefined) | inactive
12 | CN1C(=O)CCS(=O)(=O)C1c1ccc(Cl)cc1 (centres undefined) | inactive
13 | CC(C)c1cccc(C(C)C)c1O | inactive
14 | CCCCC/C=C\C/C=C\C/C=C\C/C=C\CCCC(=O)NCC(=O)O | inactive

Tested on: not listed separately
Test: qHTS of Nrf2 Activators: LOPAC Validation (AID 624149)
Settings: Nrf2/ARE reporter cell assay; series mostly up to 46.1 µM
Method in brief: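 Luminescence read-out of ARE-luciferase activation: AREc32_Fluc cells treated with compounds for 24 hr at 37 deg C, then lysed with Steady-Glo for 30 min at room temperature before reading.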

Row | SMILES | outcome
15 | O=C(CCCN1CCC2(CC1)C(=O)NCN2c1ccccc1)c1ccc(F)cc1 | inactive
16 | COc1ccc2c(c1OC)C(=O)O[C@H]2[C@@H]1c2cc3c(cc2CCN1C)OCO3 | inactive
17 | CC(C)(C)NCC(O)c1ccccc1Cl (centres undefined) | inactive
18 | Cc1ncsc1CCCl | inactive
19 | O=c1[nH]oc2c1CCNC2 | inactive
20 | NCCc1ccc(O)cc1 | inactive
21 | C=C(C)[C@H]1CN[C@H](C(=O)O)[C@H]1CC(=O)O | inactive
22 | CC(NC(C)(C)C)C(=O)c1cccc(Cl)c1 (centres undefined) | inactive
23 | O=C(O)CCCc1ccc(N(CCCl)CCCl)cc1 | inactive
24 | CCC1(c2ccc(N)cc2)CCC(=O)NC1=O (centres undefined) | inactive
25 | CC(C)N(CCC(C(N)=O)(c1ccccc1)c1ccccn1)C(C)C (centres undefined) | inactive
26 | O=P1(N(CCCl)CCCl)NCCCO1 (centres undefined) | inactive
27 | CN1C(=O)CCS(=O)(=O)C1c1ccc(Cl)cc1 (centres undefined) | inactive
28 | CC(C)c1cccc(C(C)C)c1O | inactive
29 | CCCCC/C=C\C/C=C\C/C=C\C/C=C\CCCC(=O)NCC(=O)O | inactive

Tested on: not listed separately
Test: HTS Assay for Allosteric Antagonists of the Human D2 Dopamine Receptor: Hit Validation in HTRF (AID 624455); further: potency means the concentration at half of the fitted maximal effect;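 further: stable D1 dopamine receptor cell line scored for blocking the D1 response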
Settings: Cells stably expressing D1 dopamine receptor, inhibition mode; series mostly up to 46.1 µM
Method in brief: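 First, antagonism was screened by calcium flux in a force-coupled, inducible Hek293 Trex D2 line challenged with EC80 dopamine. Hits then went into an HTRF assay in cells stably expressing D1, testing inhibition of the D1 response.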

Row | SMILES | Potency
30 | O=C(CCCN1CCC2(CC1)C(=O)NCN2c1ccccc1)c1ccc(F)cc1 | inactive
31 | COc1ccc2c(c1OC)C(=O)O[C@H]2[C@@H]1c2cc3c(cc2CCN1C)OCO3 | inactive
32 | CC(C)C[C@H]1C(=O)N2CCC[C@H]2[C@]2(O)O[C@](NC(=O)[C@@H]3C=C4c5cccc6[nH]c(Br)c(c56)C[C@H]4N(C)C3)(C(C)C)C(=O)N12 | 3.26 µM (active)
33 | CC(C)(C)NCC(O)c1ccccc1Cl (centres undefined) | inactive
34 | Cc1ncsc1CCCl | inactive
35 | O=c1[nH]oc2c1CCNC2 | inactive
36 | C=C(C)[C@H]1CN[C@H](C(=O)O)[C@H]1CC(=O)O | inactive
37 | CC(NC(C)(C)C)C(=O)c1cccc(Cl)c1 (centres undefined) | inactive
38 | O=C(O)CCCc1ccc(N(CCCl)CCCl)cc1 | inactive
39 | CCC1(c2ccc(N)cc2)CCC(=O)NC1=O (centres undefined) | inactive
40 | CC(C)N(CCC(C(N)=O)(c1ccccc1)c1ccccn1)C(C)C (centres undefined) | inactive
41 | O=P1(N(CCCl)CCCl)NCCCO1 (centres undefined) | inactive
42 | CN1C(=O)CCS(=O)(=O)C1c1ccc(Cl)cc1 (centres undefined) | inactive
43 | CC(C)c1cccc(C(C)C)c1O | inactive
44 | CCCCC/C=C\C/C=C\C/C=C\C/C=C\CCCC(=O)NCC(=O)O | inactive
